In PubChem BioAssay (NCI):
The panel holds about 79,000 compounds, 15% with a hit somewhere; the sample as a whole holds those more often. A number with no mark means an inactive call. Active and inactive are the calls of the source. No stated cut-off is given here; in the data, active means growth inhibition above about 70%; inactive means the rest.

Tests used:
[1] = NCI Yeast Anticancer Drug Screen. Data for the rad50 strain (AID 155);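 further: 0% = growth of vehicle-only cultures of the same strain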; conditions: S. cerevisiae rad50 strain growth inhibition, active compounds read high
Outline: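 Yeast carrying a defined DNA repair defect were exposed to test compounds, and growth was compared with vehicle-treated controls to give percent inhibition.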

[2] = NCI Yeast Anticancer Drug Screen. Data for the mec2-1 strain (AID 157); conditions: S. cerevisiae mec2-1 strain, active compounds read high
Outline: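 Yeast mec2-1 mutant treated with compound. Readout: growth inhibition vs vehicle controls.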

[3] = NCI Yeast Anticancer Drug Screen. Data for the sgs1 mgt1 strain (AID 161);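 further: 0% = growth of cultures given vehicle only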; conditions: S. cerevisiae sgs1 mgt1 strain, active compounds read high
Outline: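 Mutant yeast exposed to compound; growth scored against vehicle-only wells.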

[4] = NCI Yeast Anticancer Drug Screen. Data for the cln2 rad14 strain (AID 165);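 further: 0% = growth equal to vehicle treated cultures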; conditions: S. cerevisiae cln2 rad14 strain, active compounds read high
Outline: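 cln2 rad14 yeast strain; compound exposure; growth inhibition read vs vehicle controls.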

[5] = NCI Yeast Anticancer Drug Screen. Data for the bub3 strain (AID 167); conditions: S. cerevisiae bub3 mutant strain, active compounds read high
Outline: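 Compounds were applied to a genetically altered yeast strain carrying a cell-cycle control defect. Growth inhibition was scored against vehicle-treated controls.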

[6] = NCI Yeast Anticancer Drug Screen. Data for the mlh1 rad18 strain (AID 175); conditions: S. cerevisiae mlh1 rad18 strain growth inhibition, active compounds read high
Outline: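 Yeast w/ defined DNA-repair lesions; compound exposure; growth vs vehicle controls → % inhibition.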

[7] = at 5.0 µM (retest, dose inferred, filed as 0.5)
[8] = at 50.0 µM (retest, dose inferred, filed as 5.0)

| Structure (SMILES) | growth inhibition [1, 7] | growth inhibition [1, 8] | growth inhibition ([1]; at 50.0 µM) | growth inhibition [2, 7] | growth inhibition [2, 8] | growth inhibition ([2]; at 50.0 µM) | growth inhibition [3, 7] | growth inhibition [3, 8] | growth inhibition ([3]; at 50.0 µM) | growth inhibition [4, 7] | growth inhibition [4, 8] | growth inhibition ([4]; at 50.0 µM) | growth inhibition [5, 7] | growth inhibition [5, 8] | growth inhibition ([5]; at 50.0 µM) | growth inhibition [6, 7] | growth inhibition [6, 8] | growth inhibition ([6]; at 50.0 µM) |
| --- | --- | --- | --- | --- | --- | --- | --- | --- | --- | --- | --- | --- | --- | --- | --- | --- | --- | --- |
| COc1ccc2c(c1)[n+]([O-])c(-c1ccc(Cl)cc1)c(N)[n+]2[O-] | 33% | 98% (active) | 99.2% (active) | 29% | 98% (active) | 99.3% (active) | 39% | 99% (active) | 99.3% (active) | 46% | 95% (active) | 98.8% (active) | 80% (active) | 99% (active) | 99.2% (active) | 79% (active) | 99% (active) | 99% (active) |
| O=C(Nc1cc(Cl)c(Cl)cc1Cl)C(=O)C(C(=O)c1ccc2ccccc2c1)C1OC(=O)c2ccccc21 (configuration not stated) | 17% | 17% | 67.7% | 2% | 2% | 37.2% | 15% | 15% | 63.9% | 6% | 6% | 64.5% | -8% | -8% | 59.2% | -14% | -14% | 40% |
| CCCCCCC(Sc1n[nH]c(=O)[nH]c1=O)C(=O)OCC (configuration not stated) | 3% | 76% (active) | 61.5% | -1% | 80% (active) | 52.9% | 1% | 88% (active) | 77.6% (active) | 3% | 83% (active) | 52% | 2% | 77% (active) | 43.5% | -2% | 89% (active) | 61.1% |
| NC1=C(O)C(=O)C(c2c3ccccc3cc3ccccc23)O1 (configuration not stated) | 16% | 98% (active) | 98.2% (active) | 17% | 98% (active) | 98% (active) | 8% | 98% (active) | 97.8% (active) | 7% | 95% (active) | 95.9% (active) | 16% | 98% (active) | 97.3% (active) | 4% | 98% (active) | 97.5% (active) |
| O=C1CC2(CCCC2)C(=O)N1c1ccc(N2C(=O)CC3(CCCC3)C2=O)cc1 | 3% | -10% | -11.8% | -3% | -12% | 6.95% | -1% | -7% | -22.4% | -5% | -7% | 44.1% | 0% | -4% | -0.9% | 1% | -5% | -11.7% |
| N#C/C=C/C=C/C#N | 1% | 2% | 24.4% | 5% | 2% | 79.8% (active) | 2% | 3% | 6.95% | -1% | -3% | 78.4% (active) | -2% | -5% | 99.5% (active) | -4% | -1% | 56.3% |
| CCCCCCCC/C=C\CCCCCCCC(=O)O (tested in a mixture with another compound) | 4% | 97% (active) | 96.2% (active) | -1% | 100% (active) | 99.3% (active) | 3% | 98% (active) | 89.7% (active) | 2% | 96% (active) | -53.9% | -2% | 99% (active) | 95.3% (active) | 0% | 96% (active) | 97.1% (active) |
| ClCc1ccccc1Cc1ccccc1 | 18% | 82% (active) | 98.6% (active) | 21% | 63% | 95.2% (active) | 27% | 83% (active) | 97.8% (active) | -1% | 35% | 94.5% (active) | -5% | 58% | 97.6% (active) | 35% | 85% (active) | 98% (active) |
| N#CC12CC3=C(N=C1NC1=C(CCc4ccccc41)C2)c1ccccc1CC3 (configuration not stated) | 24% | 51% | 57.8% | 19% | 34% | 42.8% | 20% | 44% | 48.5% | 18% | 29% | 17.9% | 23% | 45% | 51.1% | 20% | 60% | 24.6% |
| COc1ccc(/C=C(\C(=O)c2ccc(O)cc2)c2ccccc2)cc1OC | -5% | 97% (active) | 98.5% (active) | -9% | 97% (active) | 98% (active) | 2% | 98% (active) | 96.2% (active) | -5% | 99% (active) | 93.7% (active) | -4% | 98% (active) | 97.1% (active) | 0% | 99% (active) | 97.5% (active) |
| O=C1C(CCl)=CS(=O)(=O)c2ccccc21 | 10% | 99% (active) | 99.1% (active) | 17% | 99% (active) | 99.3% (active) | 16% | 99% (active) | 99.2% (active) | 5% | 99% (active) | 99.3% (active) | 4% | 99% (active) | 99.3% (active) | 36% | 99% (active) | 99.2% (active) |
| COc1ccccc1/C=C1\SC(=S)N(/C=C2\C(=O)Oc3ccccc3C2=O)C1=O | 1% | 12% | 30.9% | -3% | 27% | 18.6% | 8% | 12% | 54.2% | -8% | 17% | 58.9% | 20% | 38% | 32.2% | -16% | 14% | 53.7% |
| COC(=O)C12OCC34C(CC5C(C)C6=CC(=O)OC6=CC5(C)C3C(O)C1O)OC(=O)C(OC(C)=O)C24 (configuration not stated) | 69% | 99% (active) | 91.6% (active) | 66% | 99% (active) | 93.4% (active) | 63% | 99% (active) | 92.2% (active) | 64% | 99% (active) | 91.7% (active) | 68% | 99% (active) | 92.5% (active) | 79% (active) | 99% (active) | -22% |
| O=C(NCCCCC(NC(=O)OCc1ccccc1)C(=O)Nc1ccc(Nc2ccc(NC(=O)C(CCCCNC(=O)OCc3ccccc3)NC(=O)OCc3ccccc3)cc2)cc1)OCc1ccccc1 (configuration not stated) | 0% | -12% | 99% (active) | -3% | -13% | 99.5% (active) | -2% | -29% | 99.4% (active) | -1% | 0% | 87.7% (active) | 2% | 34% | 99.1% (active) | -1% | -12% | 98.4% (active) |
| CCCCCCCCCC1OCC(O)CO1 (configuration not stated) (tested in a mixture with another compound) | 7% | 66% | 99% (active) | 9% | 79% (active) | 96.1% (active) | 10% | 96% (active) | 98.7% (active) | 3% | 90% (active) | 86.4% (active) | 8% | 87% (active) | 89.3% (active) | 12% | 98% (active) | 99.5% (active) |
| CC1(C)OC2C(COC(c3ccccc3)(c3ccccc3)c3ccccc3)OC(n3cnc4c(=O)[nH]cnc43)C2O1 (configuration not stated) | 43% | 97% (active) | 69% | 62% | 99% (active) | 62% | 24% | 99% (active) | 56.5% | 19% | 97% (active) | 50.9% | 30% | 98% (active) | 49.9% | 84% (active) | 98% (active) | 61.9% |
| CC1CC(N)=NC1C(=O)NCCC#N (configuration not stated) | 20% | 8% | 10.9% | 27% | 8% | 3.25% | 38% | 17% | 64.1% | 14% | 2% | 72% (active) | 25% | -12% | 62.6% | 30% | 11% | 66.7% |
| COc1cc(NCCCCCNC(C)C)c2ncc(C)c(C)c2c1 | 3% | 36% | 75.7% (active) | -4% | 6% | 44.5% | 3% | 23% | 61.4% | 7% | 20% | 12.1% | 3% | 35% | 79% (active) | 9% | 27% | 55.4% |
| COc1ccc2cc(C3CCCC3(C)CC(=O)O)ccc2c1 (configuration not stated) | 7% | 11% | 57.2% | 11% | 10% | 39.9% | 4% | 8% | 62.1% | 3% | 7% | 11.1% | 2% | 2% | 3.85% | 1% | 9% | 64.5% |
